Results filed as inconclusive are left out. Active and inactive are the calls of the source. Unless noted, calls follow the shape of the dose curve; as a rule, active = well fitted curve in the direction sought with a large enough effect in the repeat runs; inconclusive = weak or mixed curves; inactive = no such curve, though single readings can be large; an effect the other way counts as inactive or inconclusive.
What was measured:
[1] = qHTS assay for small molecule agonists of the p53 signaling pathway (AID 651631; calls by dose curve; also: nearly all actives have a fitted effect of over 15% in size)
In short: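 We treat p53RE-bla HCT-116 cells with compounds for 16 h at 37 °C, add LiveBLAzer B/G FRET substrate for 2 h at room temperature, and measure fluorescence intensity.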

[2] = qHTS assay for small molecules that induce genotoxicity in human embryonic kidney cells expressing luciferase-tagged ATAD5 (AID 651632); also: nearly all actives have a fitted effect of over 15% in size; also: potency is read from the fitted curve at half-maximal effect
In short: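 Concentration-response screen for ATAD5 upregulation in HEK293T luciferase reporter cells; 16 hr treatment at 37C, then luminescence after 30 min with Amplite at room temperature.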

[3] = qHTS assay for small molecule agonists of the p53 signaling pathway - cell viability (AID 651633; calls by dose curve;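 also: p53RE-bla HCT reporter cells with a stable beta-lactamase p53 reporter; series mostly up to about 83 µM; nearly all actives have a fitted effect of over 30% in size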)
In short: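 p53RE-bla cells, seeded at 4,000 per well and rested 5 h at 37 C/5% CO2, received compounds in DMSO for 16 h at 37 C. CellTiter-Glo was then added, and luminescence was read after 30 min at room temperature to gauge cytotoxicity.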

[4] = qHTS assay for small molecules that induce genotoxicity in human embryonic kidney cells expressing luciferase-tagged ATAD5 - cell viability (AID 651634; calls by dose curve; also: nearly all actives have a fitted effect of over 25% in size)
In short: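 15.5 hr compound or vehicle exposure of HEK293T cells expressing luciferase-tagged ATAD5 at 37C; live-cell protease activity is read by fluorescence after 30 min of CellTiter-Fluor.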

[5] = qHTS assay for small molecule disruptors of the mitochondrial membrane potential - cell viability (AID 720634; calls by dose curve;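 also: human HepG2 liver cancer cells; series mostly up to about 83 µM; nearly all actives have a fitted effect of over 20% in size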)
In short: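 In this qHTS format, HepG2 cells plated overnight were pinned with compound, incubated 1 hr, and assayed for ATP luminescence with CellTiter-Glo after m-MPI dye addition.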

[6] = qHTS assay for small molecule disruptors of the mitochondrial membrane potential (AID 720635)
In short: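 HepG2 cells (2,000/well) attached overnight at 37C, then took compound for 1 hr at 37C, 5% CO2. Mito-MPS dye was added for 30 min; fluorescence was read at 490/535 nm (monomers) and 540/590 nm (aggregates).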

[7] = qHTS assay to test for compound auto fluorescence at 535 nm (green) in HepG2 cells (AID 720675)
[8] = qHTS assay to test for compound auto fluorescence at 460 nm (blue) in HEK293 cells (AID 720678)
In short: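 Triamterene serves as the blue fluorophore standard. Compound signal at 405/460 nm is read in HEK293 wells (2,000 cells, 10% dialyzed FBS) after overnight treatment at 37C.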

[9] = qHTS assay to test for compound auto fluorescence at 590 nm (red) in HepG2 cells (AID 720674)
In short: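 Rose Bengal sodium served as the red fluorophore standard. HepG2 monolayers (overnight attachment, MEM with 10% FBS) were exposed to test compounds for 1 hr at 37 C and read at Ex 540/Em 590 nm.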

[10] = qHTS assay to test for compound auto fluorescence at 590 nm (red) in HEK293 cells (AID 720679)
In short: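 We plated HEK293 cells in 10% dialyzed FBS medium, let them adhere for 4-5 hr, then added 23 nL compound. Overnight at 37C and 5% CO2 preceded fluorescence measurement at 540/590nm.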
% is scaled to controls: 0 for no effect and ±100 for the full control effect.

COc1ccc(C2CNC(=O)C2)cc1OC1CCCC1 (stereo unspecified)
inactive: outcome [1] | Potency [2] | outcome [3] | Potency [4] | outcome [5] | Potency [6] | fluorescence, % of fluorescein control [7] 0.104% [at 18.6 µM] | fluorescence, % of triamterene [8] 0.004% [at 18.6 µM]

COc1ccc(Br)c(C)c1
inactive: outcome [1] | Potency [2] | outcome [3] | Potency [4] | outcome [5] | Potency [6] | outcome [9] | outcome [7] | outcome [8] | outcome [10]

c1ccc2c(c1)ccc1c3ccccc3ccc21
active: Potency [2] 881 nM
inactive: outcome [1] | outcome [3] | Potency [4] | outcome [5] | Potency [6] | outcome [9] | outcome [7] | outcome [8] | outcome [10]

C=CCCCCCCCCCCCC
inactive: outcome [1] | Potency [2] | outcome [3] | Potency [4] | outcome [5] | Potency [6] | outcome [9] | outcome [7] | outcome [8] | outcome [10]

O=S(=O)(O)CCN1CCN(CCO)CC1
inactive: outcome [1] | Potency [2] | outcome [3] | Potency [4] | outcome [5] | Potency [6] | outcome [9] | outcome [7] | outcome [8] | outcome [10]

Cc1ccc(C=O)cc1C
inactive: outcome [1] | Potency [2] | outcome [3] | Potency [4] | outcome [5] | Potency [6] | outcome [9] | outcome [7] | outcome [8] | outcome [10]

C=COCCOCCOCCOC=C
inactive: outcome [1] | Potency [2] | outcome [3] | Potency [4] | outcome [5] | Potency [6] | outcome [7] | outcome [8] | outcome [10]

Cc1ccc2c(c1)OCC(=O)CO2
inactive: outcome [1] | Potency [2] | outcome [3] | Potency [4] | outcome [5] | Potency [6] | outcome [7] | outcome [8]

Cc1ccsc1/C=C/C1=NCCCN1C
inactive: outcome [1] | Potency [2] | outcome [3] | Potency [4] | outcome [5] | Potency [6] | fluorescence, relative to Rose Bengal [9] 0.162% [at 18.6 µM] | fluorescence, % of fluorescein control [7] 0.0988% [at 18.6 µM] | fluorescence, % of triamterene [8] -0.421% [at 18.6 µM] | fluorescence, % of fluorescent control [10] -1.08% [at 18.6 µM]

C=C(C)C(=O)OCCNC(C)(C)C
inactive: outcome [1] | Potency [2] | outcome [3] | Potency [4] | outcome [5] | Potency [6] | outcome [9] | outcome [7] | outcome [8] | outcome [10]

CCCCOC(=O)c1ccccc1
inactive: outcome [1] | Potency [2] | outcome [3] | Potency [4] | outcome [5] | Potency [6] | outcome [9] | outcome [7] | outcome [8] | outcome [10]

COc1ccc(S(=O)(=O)N2c3ccc(Cl)cc3[C@@](O)(c3ccccc3Cl)[C@H]2C(=O)N2CCC[C@@H]2C(N)=O)cc1OC
inactive: outcome [1] | Potency [2] | outcome [3] | Potency [4] | outcome [5] | Potency [6] | outcome [9] | outcome [7] | outcome [8] | outcome [10]

CC(=O)NCCCCCC(=O)O
inactive: outcome [1] | Potency [2] | outcome [3] | Potency [4] | outcome [5] | Potency [6] | outcome [9] | outcome [7] | outcome [8] | outcome [10]

CC(=O)CCCCn1c(=O)c2c(ncn2C)n(C)c1=O
inactive: outcome [1] | Potency [2] | outcome [3] | Potency [4] | outcome [5] | Potency [6] | fluorescence, relative to Rose Bengal [9] 0.0631% [at 18.6 µM] | fluorescence, % of fluorescein control [7] -0.15% [at 18.6 µM] | fluorescence, % of triamterene [8] 0.0666% [at 18.6 µM] | fluorescence, % of fluorescent control [10] -0.0868% [at 18.6 µM]

CC(=C(CCOC(=O)C(C)C)SSC(CCOC(=O)C(C)C)=C(C)N(C=O)Cc1cnc(C)nc1N)N(C=O)Cc1cnc(C)nc1N
inactive: outcome [1] | Potency [2] | outcome [3] | Potency [4] | outcome [5] | Potency [6] | outcome [9] | outcome [7] | outcome [8] | outcome [10]

CCCCCCOC(=O)CC
inactive: outcome [1] | Potency [2] | outcome [3] | Potency [4] | outcome [5] | Potency [6] | outcome [9] | outcome [7] | outcome [8] | outcome [10]

Nc1ccc2cc(S(=O)(=O)O)cc(O)c2c1
inactive: outcome [1] | Potency [2] | outcome [3] | Potency [4] | outcome [5] | Potency [6] | outcome [7] | outcome [8] | outcome [10]

CCOC(=O)c1ccc(OC(=O)CCCCCN=C(N)N)cc1
inactive: outcome [1] | Potency [2] | outcome [3] | Potency [4] | outcome [5] | Potency [6] | fluorescence, relative to Rose Bengal [9] -0.309% [at 18.6 µM] | fluorescence, % of fluorescein control [7] 0.0329% [at 18.6 µM] | fluorescence, % of triamterene [8] -0.0421% [at 18.6 µM] | fluorescence, % of fluorescent control [10] 0.895% [at 18.6 µM]

CC(=O)c1sc(C)nc1C
inactive: outcome [1] | Potency [2] | outcome [3] | Potency [4] | outcome [5] | Potency [6] | outcome [9] | outcome [7] | outcome [8] | outcome [10]

CCOc1cc(NC(C)=O)ccc1C(=O)OC
inactive: outcome [1] | Potency [2] | outcome [3] | Potency [4] | outcome [5] | Potency [6] | outcome [9] | outcome [7] | outcome [8] | outcome [10]

CCN1CCc2nc(N)oc2CC1
inactive: outcome [1] | Potency [2] | outcome [3] | Potency [4] | outcome [5] | Potency [6] | outcome [7] | outcome [8] | outcome [10]

Nc1ccc(S(=O)(=O)Nc2ccc(Cl)nn2)cc1
inactive: outcome [1] | Potency [2] | outcome [3] | Potency [4] | outcome [5] | Potency [6] | outcome [7] | outcome [8]

CCCCCCCCOS(=O)(=O)O
inactive: outcome [1] | Potency [2] | outcome [3] | Potency [4] | outcome [5] | Potency [6] | outcome [9] | outcome [7] | outcome [8] | outcome [10]

Reference: PubChem BioAssay (Tox21)
